Inconclusive results are not listed. Where a call stands in place of a potency, no number is given. Calls of active or inactive are those of the source. The call rests on the fitted dose curve; in most records, active means well fitted cell-killing curve with a large enough effect; inconclusive means small, poorly fitted or top-dose-only effect, or effect the other way; inactive means no such curve, though single readings can be large or run the other way.
Experiment: Quantitative High-Throughput drug screen in 47 multiple myeloma cell lines against the NCATS MIPE library collection: FR4_PLB cell viability assay (AID 1918924; further: nearly all actives have a fitted effect of over 35% in size)
Settings: FR4_PLB myeloma cells viability, CellTiter-Glo ATP, 48 h; series mostly up to 45.8 µM
Method in brief: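 Myeloma cell lines, 500 cells per well, exposed to MIPE 4.0 library compounds for 48 h at 37C, 5% CO2. Viability from ATP by CellTiter-Glo luminescence; normalised to DMSO (100%) and media-only (0%) wells.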
With `C[C@]12CC[C@@H]3c4ccc(O)cc4CC[C@H]3[C@H]1[C@@H](O)[C@@H](O)[C@H]2O` the Potency was “inactive”. With `FC(F)(F)c1ccc(C=Cc2nc(COc3ccc(CCCCn4ccnn4)cc3)co2)cc1` the Potency was 0.0662 µM (active). With `O=C1Nc2ccc(I)cc2C1=Cc1cc(Br)c(O)c(Br)c1` the Potency was “inactive”. For `CN1CC(=O)NC1=NC(=O)Nc1cccc(Cl)c1`, the Potency was 20.9 µM (active). In the case of `COc1cc2c(cc1OC)CC(=O)N(CCCN(C)C[C@H]1Cc3cc(OC)c(OC)cc31)CC2`, the Potency is reported as “inactive”. In the case of `CSc1cccc(Nc2ncc3cc(-c4c(Cl)cccc4Cl)c(=O)n(C)c3n2)c1`, the Potency is reported as 0.372 µM (active). With `CO[C@H]1C=CO[C@@]2(C)Oc3c(C)c(O)c4c(O)c(c(C=NN5CCN(C)CC5)c(O)c4c3C2=O)NC(=O)C(C)=CC=C[C@H](C)[C@H](O)[C@@H](C)[C@@H](O)[C@@H](C)[C@H](OC(C)=O)[C@H]1C` the Potency was “inactive”. For `CCC(=C(CC)c1ccc(O)cc1)c1ccc(O)cc1`, the Potency was 8.33 µM (active). With `COc1ccnc(CS(=O)c2nc3ccc(OC(F)F)cc3[nH]2)c1OC` (configuration not stated) the Potency was “inactive”. For `CC(C)c1c(C(=O)Nc2ccccc2)c(-c2ccccc2)c(-c2ccc(F)cc2)n1CC[C@H](O)C[C@@H](O)CC(=O)O`, the Potency was 14.8 µM (active). For `O=C(O)Cc1cccc(OCCCN(Cc2cccc(C(F)(F)F)c2Cl)CC(c2ccccc2)c2ccccc2)c1`, the Potency was “inactive”. In the case of `NC[C@H]1O[C@H](O[C@@H]2[C@@H](O)[C@@H](O[C@H]3O[C@H](CO)[C@@H](O)[C@H](N)[C@@H]3O)[C@H](N)C[C@@H]2N)[C@H](O)[C@@H](O)[C@H]1O`, the Potency is reported as “inactive”.

Reference: PubChem BioAssay (NCATS)
Potency means the concentration at half of the fitted maximal effect.
